Reference: PubChem BioAssay AID1159580 (chemical genetic matrix, 2015)
Values joined by “and” are separate entries in the source; they are usually repeats but may differ in a detail not shown here. Identical values can stand only once. The whole screen tested about 5,500 compounds, of which about 2,000 (36%) were called active. Not shown: some 18% with an inconclusive outcome. Cut-off read from the data, not from the text of the source: active = normalized growth mostly below about 0.91 (no sharp cut-off); inconclusive = no clear call, values can overlap the other calls; inactive = mostly above about 0.92. The list shows a part of the results.

Assay: chemical genetic growth profiling, strain panel (AID 1159580);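 note: tested at 20 µM; growth read once vehicle control cultures reached saturation at 30 °C; 1 = growth at the plate median or of vehicle wells; lower values mean less growth of the strain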
Conditions: growth OD

Measured: normalized growth

CS(=O)(=O)Nc1ccc([N+](=O)[O-])cc1Oc1ccccc1
inactive: S. cerevisiae deletion strains, locus YJR066W, strain TOR1, stronger effect = lower value 0.962 | S. cerevisiae deletion strains, locus YJR075W, strain HOC1, stronger effect = lower value 1 | S. cerevisiae deletion strains, locus YKL009W, strain mrt4, stronger effect = lower value 0.944 | S. cerevisiae deletion strains, locus YKL068W, stronger effect = lower value 0.988 | S. cerevisiae deletion strains, locus YKL085W, strain MDH1 (second series), stronger effect = lower value 0.99 | S. cerevisiae deletion strains, locus YKL085W, strain MDH1, stronger effect = lower value 0.99 | S. cerevisiae deletion strains, locus YKL160W, strain elf1, stronger effect = lower value 0.987 | S. cerevisiae deletion strains, locus YKL190W, strain CNB1, stronger effect = lower value 0.983 | S. cerevisiae deletion strains, locus YKR001C, strain vps1, stronger effect = lower value 0.938 | S. cerevisiae deletion strains, locus YKR026C, strain gcn3, stronger effect = lower value 0.987 | S. cerevisiae deletion strains, locus YKR091W, strain srl3, stronger effect = lower value 0.993 | S. cerevisiae deletion strains, locus YLL001W, strain dnm1, stronger effect = lower value 0.975 | S. cerevisiae deletion strains, locus YLL026W, stronger effect = lower value 0.993 | S. cerevisiae deletion strains, locus YLL041C, strain sdh2, stronger effect = lower value 0.995 | S. cerevisiae deletion strains, locus YLR027C, strain aat2, stronger effect = lower value 1 | S. cerevisiae deletion strains, locus YLR039C, strain RIC1, stronger effect = lower value 0.839 | S. cerevisiae deletion strains, locus YLR058C, strain SHM2, stronger effect = lower value 0.966 | S. cerevisiae deletion strains, locus YLR102C, strain apc9, stronger effect = lower value 0.984 | S. cerevisiae deletion strains, locus YLR113W, strain HOG1, stronger effect = lower value 1.03 | S. cerevisiae deletion strains, locus YLR221C, strain rsa3, stronger effect = lower value 0.994 | S. cerevisiae deletion strains, locus YLR258W, strain gsy2, stronger effect = lower value 0.988 | S. cerevisiae deletion strains, locus YLR262C, strain YPT6 (second series), stronger effect = lower value 0.889 | S. cerevisiae deletion strains, locus YLR262C, strain YPT6, stronger effect = lower value 0.75 | S. cerevisiae deletion strains, locus YLR268W, strain sec22, stronger effect = lower value 0.958 | S. cerevisiae deletion strains, locus YLR320W, strain mms22, stronger effect = lower value 0.994 | S. cerevisiae deletion strains, locus YLR330W, strain CHS5, stronger effect = lower value 0.993 | S. cerevisiae deletion strains, locus YLR342W, strain FKS1 (second series), stronger effect = lower value 1.08 | S. cerevisiae deletion strains, locus YLR342W, strain FKS1, stronger effect = lower value 0.997 | S. cerevisiae deletion strains, locus YLR357W, strain rsc2, stronger effect = lower value 0.986 | S. cerevisiae deletion strains, locus YLR370C, strain arc18, stronger effect = lower value 0.999 | S. cerevisiae deletion strains, locus YLR371W, strain rom2, stronger effect = lower value 0.984 | S. cerevisiae deletion strains, locus YLR384C, strain iki3, stronger effect = lower value 0.991 | S. cerevisiae deletion strains, locus YLR418C, strain cdc73, stronger effect = lower value 1.01 | S. cerevisiae deletion strains, locus YML016C, strain PPZ1, stronger effect = lower value 0.989 | S. cerevisiae deletion strains, locus YML032C, strain rad52, stronger effect = lower value 0.958 | S. cerevisiae deletion strains, locus YML120C, strain ndi1, stronger effect = lower value 0.993 | S. cerevisiae deletion strains, locus YML124C, strain tub3, stronger effect = lower value 0.982 | S. cerevisiae deletion strains, locus YMR058W, strain fet3, stronger effect = lower value 0.993 | S. cerevisiae deletion strains, locus YMR078C, strain ctf18, stronger effect = lower value 0.975 | S. cerevisiae deletion strains, locus YMR125W, strain sto1, stronger effect = lower value 0.984 | S. cerevisiae deletion strains, locus YMR129W, stronger effect = lower value 0.983 | S. cerevisiae deletion strains, locus YMR205C, strain PFK2, stronger effect = lower value 0.974 | S. cerevisiae deletion strains, locus YMR223W, strain ubp8, stronger effect = lower value 0.993 | S. cerevisiae deletion strains, locus YMR231W, strain pep5, stronger effect = lower value 1 | S. cerevisiae deletion strains, locus YMR307W, strain GAS1, stronger effect = lower value 1.05 and 0.989 | S. cerevisiae deletion strains, locus YNL067W, strain RPL9B, stronger effect = lower value 0.953 | S. cerevisiae deletion strains, locus YNL071W, strain lat1, stronger effect = lower value 1 | S. cerevisiae deletion strains, locus YNL128W, strain TEP1, stronger effect = lower value 0.981 and 0.986 | S. cerevisiae deletion strains, locus YNL175C, strain NOP13, stronger effect = lower value 0.995 | S. cerevisiae deletion strains, locus YNL183C, strain NPR1, stronger effect = lower value 0.943 | S. cerevisiae deletion strains, locus YNL197C, strain WHI3, stronger effect = lower value 0.99 | S. cerevisiae deletion strains, locus YNL209W, strain ssb2, stronger effect = lower value 0.994 | S. cerevisiae deletion strains, locus YNL224C, strain SQS1, stronger effect = lower value 1 | S. cerevisiae deletion strains, locus YNL233W, strain BNI4, stronger effect = lower value 0.927 | S. cerevisiae deletion strains, locus YNL248C, strain rpa49, stronger effect = lower value 1 | S. cerevisiae deletion strains, locus YNL250W, strain rad50, stronger effect = lower value 0.999 | S. cerevisiae deletion strains, locus YNL271C, strain bni1, stronger effect = lower value 0.972 | S. cerevisiae deletion strains, locus YNL298W, strain CLA4, stronger effect = lower value 0.966 | S. cerevisiae deletion strains, locus YNL307C, strain MCK1, stronger effect = lower value 0.966 | S. cerevisiae deletion strains, locus YNL322C, strain KRE1 (second series), stronger effect = lower value 0.994 | S. cerevisiae deletion strains, locus YNL322C, strain KRE1, stronger effect = lower value 0.986 and 1.01 | S. cerevisiae deletion strains, locus YNR049C, strain mso1, stronger effect = lower value 0.99 | S. cerevisiae deletion strains, locus YNR052C, strain pop2, stronger effect = lower value 0.976 | S. cerevisiae deletion strains, locus YOL006C, strain TOP1, stronger effect = lower value 0.841 | S. cerevisiae deletion strains, locus YOL012C, strain htz1 1.03 | S. cerevisiae deletion strains, locus YOL147C, strain pex11, stronger effect = lower value 0.98 | S. cerevisiae deletion strains, locus YOR001W, strain rrp6, stronger effect = lower value 0.99 | S. cerevisiae deletion strains, locus YOR061W, strain CKA2, stronger effect = lower value 0.964 | S. cerevisiae deletion strains, locus YOR069W, strain VPS5, stronger effect = lower value 0.994 | S. cerevisiae deletion strains, locus YOR070C, strain gyp1, stronger effect = lower value 0.986 | S. cerevisiae deletion strains, locus YOR080W, strain dia2, stronger effect = lower value 0.991 | S. cerevisiae deletion strains, locus YOR083W, strain WHI5 (second series), stronger effect = lower value 0.991 | S. cerevisiae deletion strains, locus YOR083W, strain WHI5, stronger effect = lower value 0.986 | S. cerevisiae deletion strains, locus YOR106W, strain vam3, stronger effect = lower value 1.01 | S. cerevisiae deletion strains, locus YOR136W, strain idh2, stronger effect = lower value 0.977 | S. cerevisiae deletion strains, locus YOR144C, strain elg1, stronger effect = lower value 0.981 | S. cerevisiae deletion strains, locus YOR184W, strain ser1, stronger effect = lower value 0.951 | S. cerevisiae deletion strains, locus YOR231W, strain MKK1, stronger effect = lower value 1.06 | S. cerevisiae deletion strains, locus YOR265W, strain rbl2, stronger effect = lower value 1.01 | S. cerevisiae deletion strains, locus YOR270C, strain vph1, stronger effect = lower value 0.97 | S. cerevisiae deletion strains, locus YOR290C, strain snf2, stronger effect = lower value 0.954 | S. cerevisiae deletion strains, locus YOR316C, strain cot1, stronger effect = lower value 0.961 | S. cerevisiae deletion strains, locus YPL051W, strain arl3, stronger effect = lower value 0.993 | S. cerevisiae deletion strains, locus YPL055C, strain LGE1, stronger effect = lower value 0.879 | S. cerevisiae deletion strains, locus YPL078C, strain atp4, stronger effect = lower value 0.994 | S. cerevisiae deletion strains, locus YPL106C, strain sse1, stronger effect = lower value 0.991 | S. cerevisiae deletion strains, locus YPL240C, strain hsp82, stronger effect = lower value 0.978 | S. cerevisiae deletion strains, locus YPL241C, strain CIN2, stronger effect = lower value 1.01 | S. cerevisiae deletion strains, locus YPL256C, strain CLN2, stronger effect = lower value 1.03 | S. cerevisiae deletion strains, locus YPR119W, strain clb2, stronger effect = lower value 0.973 | S. cerevisiae deletion strains, locus YPR141C, strain kar3, stronger effect = lower value 0.973 | S. cerevisiae deletion strains, locus YPR163C, strain tif3, stronger effect = lower value 0.988 | S. cerevisiae deletion strains, locus YPR167C, strain met16, stronger effect = lower value 0.986 | S. cerevisiae deletion strains, strain wtn01, stronger effect = lower value 0.968 | S. cerevisiae strains, strain wild type, stronger effect = lower value 0.978
